Assay in all cases: log2 fold change, soluble protein after heating vs DMSO (PISA); higher = thermal stabilisation; K562 lysate, 10 uM; active = over 0.2 and 3.5 SD of the protein, either way, in both replicates (recomputed)
Compound in experiment [1]: C1=CC=C(C=C1)[C@H](COC2=CC3=C(C=C2)NC(=O)N3)NC(=O)C4=CC=CN(C4=O)CC5=CC(=C(C=C5)F)F
Summed up: (§1)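 Log-two fold change in thermal stability relative to solvent controls is reported from duplicates. For each sample, crude K562 extract from dounce-homogenised pellets in PBS pH 7.4 with 1 mM MgCl2, at 1 mg/mL protein, was treated with 10 μM compound for 30 min. Aliquots heated for 3 min across 48°C-58°C were pooled, brought to 0.5% NP-40 at 4°C and cleared at 21,000xg for 90 min. The supernatant was quantified by TMTpro 16plex LC-MS/MS with channel sums equalised.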

Compound in experiment [2]: CC1=C(SC2=C1C(=N[C@H](C3=NN=C(N32)C)CC(=O)N)C4=CC=C(C=C4)Cl)C
In outline: as §1

Compound in experiment [3]: CC1=C2C(=CC=C1)N=C(N(C2=O)C3=CC=CC=C3C)CN4C=NC5=C(N=CN=C54)N
In outline: as §1

Compound in experiment [4]: Cc1sc2c(c1C)C(c1ccc(Cl)cc1)=N[C@@H](CC(=O)OC(C)(C)C)c1nnc(C)n1-2
In outline: as §1

Compound in experiment [5]: c1ccc([C@@H]2C[C@H]2NC2CCNCC2)cc1
Summed up: as §1

The full data set covers some 8,800 targets. This sample favours those with a hit. About 0.5% of all pairs of compound and target were hits. A number with no mark means an inactive call.

UniProt Q9Y639, sequence (Q9Y639 whole entry, looked up): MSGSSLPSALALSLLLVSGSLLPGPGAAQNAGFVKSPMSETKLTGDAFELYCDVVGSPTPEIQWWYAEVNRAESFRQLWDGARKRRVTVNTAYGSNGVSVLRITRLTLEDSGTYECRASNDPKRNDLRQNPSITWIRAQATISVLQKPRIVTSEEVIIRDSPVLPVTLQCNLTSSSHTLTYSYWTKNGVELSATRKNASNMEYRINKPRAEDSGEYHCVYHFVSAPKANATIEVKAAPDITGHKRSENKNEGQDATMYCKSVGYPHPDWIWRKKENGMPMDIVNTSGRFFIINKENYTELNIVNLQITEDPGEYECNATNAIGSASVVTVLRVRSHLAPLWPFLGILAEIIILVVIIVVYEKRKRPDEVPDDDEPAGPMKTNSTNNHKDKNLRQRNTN
UniProt Q9Y530, sequence (Q9Y530 whole entry, looked up): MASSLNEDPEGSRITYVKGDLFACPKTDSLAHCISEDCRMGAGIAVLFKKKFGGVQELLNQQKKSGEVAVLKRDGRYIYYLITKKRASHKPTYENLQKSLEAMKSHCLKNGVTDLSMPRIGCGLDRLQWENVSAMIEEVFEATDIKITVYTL
UniProt Q8NCF5, sequence (Q8NCF5 whole entry, looked up): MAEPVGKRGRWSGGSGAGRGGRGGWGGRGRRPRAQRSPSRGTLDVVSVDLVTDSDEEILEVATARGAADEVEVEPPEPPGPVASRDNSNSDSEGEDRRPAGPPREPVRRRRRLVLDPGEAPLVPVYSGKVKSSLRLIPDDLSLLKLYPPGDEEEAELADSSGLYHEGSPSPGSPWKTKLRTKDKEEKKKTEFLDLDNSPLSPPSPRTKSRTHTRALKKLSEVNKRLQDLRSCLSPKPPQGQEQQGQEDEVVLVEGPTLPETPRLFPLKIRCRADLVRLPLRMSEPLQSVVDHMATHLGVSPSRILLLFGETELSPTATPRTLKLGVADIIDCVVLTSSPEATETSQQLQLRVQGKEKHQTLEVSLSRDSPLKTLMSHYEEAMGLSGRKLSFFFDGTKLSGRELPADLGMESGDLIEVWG
UniProt P15559, sequence (P15559 whole entry, looked up): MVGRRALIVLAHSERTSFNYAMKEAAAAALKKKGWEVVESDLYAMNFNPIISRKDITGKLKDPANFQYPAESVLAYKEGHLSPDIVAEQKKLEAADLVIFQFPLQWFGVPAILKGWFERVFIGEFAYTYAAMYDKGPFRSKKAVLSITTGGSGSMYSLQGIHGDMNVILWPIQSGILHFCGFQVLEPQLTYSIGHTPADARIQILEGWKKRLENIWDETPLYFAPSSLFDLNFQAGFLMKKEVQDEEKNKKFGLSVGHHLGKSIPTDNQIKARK
UniProt Q13330, sequence (Q13330 whole entry, looked up): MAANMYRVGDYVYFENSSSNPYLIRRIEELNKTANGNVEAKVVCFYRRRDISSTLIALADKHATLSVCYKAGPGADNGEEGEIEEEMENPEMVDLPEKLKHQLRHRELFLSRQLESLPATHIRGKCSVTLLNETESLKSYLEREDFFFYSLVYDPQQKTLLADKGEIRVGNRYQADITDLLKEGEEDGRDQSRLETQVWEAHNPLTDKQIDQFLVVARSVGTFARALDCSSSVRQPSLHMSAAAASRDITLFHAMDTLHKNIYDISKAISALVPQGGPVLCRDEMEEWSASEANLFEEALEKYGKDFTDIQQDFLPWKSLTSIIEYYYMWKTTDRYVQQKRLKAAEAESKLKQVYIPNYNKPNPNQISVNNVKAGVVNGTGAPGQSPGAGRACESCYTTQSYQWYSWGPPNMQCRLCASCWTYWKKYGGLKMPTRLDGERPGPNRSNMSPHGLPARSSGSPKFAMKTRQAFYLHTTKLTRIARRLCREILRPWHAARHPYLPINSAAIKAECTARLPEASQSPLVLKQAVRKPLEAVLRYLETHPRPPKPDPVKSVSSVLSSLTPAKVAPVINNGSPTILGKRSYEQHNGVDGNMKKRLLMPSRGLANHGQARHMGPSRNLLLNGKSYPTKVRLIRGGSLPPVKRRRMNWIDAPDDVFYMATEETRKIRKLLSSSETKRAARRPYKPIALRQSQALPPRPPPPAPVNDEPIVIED
UniProt Q9Y5B6, sequence (Q9Y5B6 whole entry, looked up): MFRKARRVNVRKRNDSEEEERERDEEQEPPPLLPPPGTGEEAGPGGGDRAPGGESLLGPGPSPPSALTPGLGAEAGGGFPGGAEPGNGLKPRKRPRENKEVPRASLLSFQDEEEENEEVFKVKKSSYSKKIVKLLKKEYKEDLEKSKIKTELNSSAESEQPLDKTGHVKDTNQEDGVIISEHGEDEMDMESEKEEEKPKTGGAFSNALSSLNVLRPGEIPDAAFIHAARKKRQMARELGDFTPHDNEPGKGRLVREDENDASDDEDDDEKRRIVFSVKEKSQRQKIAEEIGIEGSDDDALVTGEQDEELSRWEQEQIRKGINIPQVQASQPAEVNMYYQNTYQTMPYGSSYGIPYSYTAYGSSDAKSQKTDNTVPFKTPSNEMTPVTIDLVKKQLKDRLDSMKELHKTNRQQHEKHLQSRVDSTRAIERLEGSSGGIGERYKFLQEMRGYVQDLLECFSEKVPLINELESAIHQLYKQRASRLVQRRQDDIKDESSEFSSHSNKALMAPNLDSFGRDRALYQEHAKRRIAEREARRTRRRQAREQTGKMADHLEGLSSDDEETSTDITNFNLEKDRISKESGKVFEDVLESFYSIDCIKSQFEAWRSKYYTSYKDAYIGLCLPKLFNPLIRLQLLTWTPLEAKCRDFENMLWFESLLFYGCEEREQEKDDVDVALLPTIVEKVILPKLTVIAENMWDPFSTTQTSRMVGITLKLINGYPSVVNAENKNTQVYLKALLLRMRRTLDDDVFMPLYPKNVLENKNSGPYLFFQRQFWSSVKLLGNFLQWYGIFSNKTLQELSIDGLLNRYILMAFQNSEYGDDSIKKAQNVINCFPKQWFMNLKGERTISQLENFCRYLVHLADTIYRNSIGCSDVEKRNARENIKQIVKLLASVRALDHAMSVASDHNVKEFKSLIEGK
UniProt Q6N069, sequence (Q6N069 whole entry, looked up): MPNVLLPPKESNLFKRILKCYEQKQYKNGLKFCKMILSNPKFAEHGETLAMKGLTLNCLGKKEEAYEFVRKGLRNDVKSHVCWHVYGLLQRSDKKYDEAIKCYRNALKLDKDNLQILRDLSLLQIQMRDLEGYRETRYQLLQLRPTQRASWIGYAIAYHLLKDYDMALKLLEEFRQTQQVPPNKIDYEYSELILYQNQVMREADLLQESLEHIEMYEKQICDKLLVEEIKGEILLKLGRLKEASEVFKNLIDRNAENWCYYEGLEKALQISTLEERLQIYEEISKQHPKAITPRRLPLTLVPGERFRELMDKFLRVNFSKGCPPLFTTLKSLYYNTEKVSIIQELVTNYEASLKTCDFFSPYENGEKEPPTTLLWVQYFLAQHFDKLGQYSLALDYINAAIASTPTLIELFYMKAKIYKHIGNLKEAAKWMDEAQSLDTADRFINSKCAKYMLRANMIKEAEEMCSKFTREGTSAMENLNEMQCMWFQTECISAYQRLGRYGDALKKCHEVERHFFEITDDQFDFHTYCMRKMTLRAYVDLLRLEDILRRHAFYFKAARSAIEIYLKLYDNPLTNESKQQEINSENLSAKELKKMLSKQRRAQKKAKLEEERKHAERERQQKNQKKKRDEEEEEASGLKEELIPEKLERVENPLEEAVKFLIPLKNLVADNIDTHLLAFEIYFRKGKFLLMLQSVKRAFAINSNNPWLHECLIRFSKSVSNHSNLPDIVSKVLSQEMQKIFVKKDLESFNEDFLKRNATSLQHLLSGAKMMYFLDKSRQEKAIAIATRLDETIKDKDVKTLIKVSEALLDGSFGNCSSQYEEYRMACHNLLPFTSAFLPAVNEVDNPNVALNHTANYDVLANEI
UniProt Q15233, sequence (Q15233 whole entry, looked up): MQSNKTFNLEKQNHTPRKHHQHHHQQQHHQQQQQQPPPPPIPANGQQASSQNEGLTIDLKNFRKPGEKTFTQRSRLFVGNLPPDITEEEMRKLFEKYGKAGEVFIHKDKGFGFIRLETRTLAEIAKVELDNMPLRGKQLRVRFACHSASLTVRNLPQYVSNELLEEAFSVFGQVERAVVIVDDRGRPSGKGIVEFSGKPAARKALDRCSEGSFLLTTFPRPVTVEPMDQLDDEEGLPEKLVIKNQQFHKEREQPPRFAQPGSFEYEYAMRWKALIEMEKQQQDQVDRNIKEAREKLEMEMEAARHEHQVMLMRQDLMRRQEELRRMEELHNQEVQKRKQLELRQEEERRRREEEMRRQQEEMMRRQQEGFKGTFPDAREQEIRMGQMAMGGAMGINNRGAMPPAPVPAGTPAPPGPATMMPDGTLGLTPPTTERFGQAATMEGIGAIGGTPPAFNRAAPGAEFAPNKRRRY
UniProt Q99836, sequence (Q99836 whole entry, looked up): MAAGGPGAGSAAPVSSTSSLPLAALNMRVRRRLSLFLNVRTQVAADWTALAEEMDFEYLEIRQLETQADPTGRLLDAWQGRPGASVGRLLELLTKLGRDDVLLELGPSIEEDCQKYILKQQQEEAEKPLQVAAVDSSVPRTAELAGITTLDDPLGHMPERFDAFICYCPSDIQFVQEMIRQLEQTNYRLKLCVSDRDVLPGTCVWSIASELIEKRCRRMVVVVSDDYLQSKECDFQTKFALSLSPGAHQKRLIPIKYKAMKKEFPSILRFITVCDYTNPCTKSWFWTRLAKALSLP
UniProt P80303, sequence (P80303 whole entry, looked up): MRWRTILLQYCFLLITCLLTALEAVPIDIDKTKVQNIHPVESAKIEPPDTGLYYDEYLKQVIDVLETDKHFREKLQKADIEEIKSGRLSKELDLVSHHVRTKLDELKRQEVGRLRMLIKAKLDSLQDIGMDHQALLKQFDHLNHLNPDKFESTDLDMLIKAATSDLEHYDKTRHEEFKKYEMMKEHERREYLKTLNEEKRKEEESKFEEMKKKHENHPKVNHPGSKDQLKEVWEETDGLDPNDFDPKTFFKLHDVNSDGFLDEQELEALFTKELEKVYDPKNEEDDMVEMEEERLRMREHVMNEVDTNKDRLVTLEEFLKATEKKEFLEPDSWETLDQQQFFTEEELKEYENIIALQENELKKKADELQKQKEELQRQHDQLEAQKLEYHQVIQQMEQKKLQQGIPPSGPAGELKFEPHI

On to NFATC2IP (UniProt Q8NCF5), for which the log2 fold change in experiment [1] was 0.012; in experiment [2] it was -0.01; in experiment [3], 0.009; in experiment [4], 0.138; in experiment [5] it was 0.049.

With PANK1 (UniProt Q8TE04), the log2 fold change in experiment [1] was -0.071; in experiment [2], -0.056; in experiment [3], 0.178; in experiment [4], -0.077; in experiment [5], 0.076.

Take OGFR (UniProt Q9NZT2): the log2 fold change is -0.016 in experiment [1]; 0.001 in experiment [2]; 0.012 in experiment [3]; -0.038 in experiment [4]; 0.088 in experiment [5].

As to NQO1 (UniProt P15559), the log2 fold change in experiment [1] was 0.433 (active); in experiment [2], 0.025; in experiment [3], 0.223; in experiment [4], -0.008; in experiment [5], -0.016.

For the target NPLOC4 isoform 2 (UniProt Q8TAT6), the log2 fold change in experiment [1] was 0.035; in experiment [2], 0.017; in experiment [3], 0.025; in experiment [4], -0.012; in experiment [5], -0.064.

NFAT5 isoform 4 (UniProt O94916): the log2 fold change in experiment [1] was -0.208; in experiment [2], 0.11.

With NEK9 (UniProt Q8TD19), the log2 fold change in experiment [1] is -0.002; in experiment [2] it was 0.002; in experiment [3], -0.033; in experiment [4], 0.017; in experiment [5] it was -0.032.

Consider PAXBP1 (UniProt Q9Y5B6), for which the log2 fold change is -0.004 in experiment [1]; -0.026 in experiment [2]; 0.026 in experiment [3]; 0.057 in experiment [4]; 0.001 in experiment [5].

Turning to NUCB2 (UniProt P80303), the log2 fold change was 0.041 in experiment [1]; -0.005 in experiment [2]; -0.011 in experiment [3]; -0.021 in experiment [4]; 0.079 in experiment [5].

As to NPTN (UniProt Q9Y639), the log2 fold change was 0.026 in experiment [1]; -0.045 in experiment [2]; -0.038 in experiment [3]; -0.018 in experiment [4]; -0.006 in experiment [5].

Consider NONO (UniProt Q15233), for which the log2 fold change in experiment [1] was -0.047; in experiment [2], 0.02; in experiment [3] it was 0.015; in experiment [4] it was 0.026; in experiment [5], 0.074.

For PARG (UniProt Q86W56), the log2 fold change is -0.011 in experiment [1]; -0.006 in experiment [2]; -0.005 in experiment [3]; -0.004 in experiment [4]; 0.091 in experiment [5].

Regarding NOSTRIN (UniProt Q8IVI9), the log2 fold change in experiment [1] was -0.061; in experiment [2], 0.039; in experiment [3], 0.017; in experiment [4], -0.092; in experiment [5] it was 0.017.

As to OARD1 (UniProt Q9Y530), the log2 fold change was -0.005 in experiment [1]; -0.014 in experiment [2]; 0.035 in experiment [3]; 0.044 in experiment [4]; -0.005 in experiment [5].

In the case of MSH6 (UniProt P52701), the log2 fold change in experiment [1] was -0.021; in experiment [2] it was 0.01; in experiment [3], 0.034; in experiment [4] it was 0.006; in experiment [5], 0.014.

As for NBN (UniProt O60934), the log2 fold change was 0.074 in experiment [1]; 0.046 in experiment [2]; 0.003 in experiment [3]; -0.011 in experiment [4]; 0.059 in experiment [5].

As to MTHFD1L (UniProt B7ZM99), the log2 fold change is -0.039 in experiment [1]; 0.025 in experiment [2]; 0.06 in experiment [3]; 0.025 in experiment [4]; 0.049 in experiment [5].

Turning to MYD88 isoform 6 (UniProt Q99836), the log2 fold change in experiment [1] was 0.019; in experiment [2], -0.021; in experiment [3], 0.026; in experiment [4] it was -0.008; in experiment [5] it was 0.013.

Regarding MTA3 (UniProt Q9BTC8), the log2 fold change was -0.006 in experiment [1]; -0.047 in experiment [2]; 0.002 in experiment [3]; 0.014 in experiment [4]; -0.001 in experiment [5].

For the target NDUFAF5 (UniProt Q5TEU4), the log2 fold change was 0.078 in experiment [1]; 0.016 in experiment [2]; 0.026 in experiment [3]; -0.174 in experiment [4]; 0.004 in experiment [5].

Take NAA16 (UniProt Q6N069): the log2 fold change in experiment [1] was 0.027; in experiment [2], 0.01; in experiment [3] it was 0.168; in experiment [4], 0.065.

Turning to OLA1 (UniProt Q9NTK5), the log2 fold change in experiment [1] is -0.001; in experiment [2], 0.04; in experiment [3], 0; in experiment [4] it was 0.011; in experiment [5] it was 0.022.

PANK4 (UniProt Q9NVE7): the log2 fold change in experiment [1] was -0.009; in experiment [2], -0.025; in experiment [3], 0.026; in experiment [4], 0.003; in experiment [5] it was -0.013.

With MTA1 (UniProt Q13330), the log2 fold change in experiment [1] is 0.005; in experiment [2], -0.01; in experiment [3] it was 0.01; in experiment [4], 0.055; in experiment [5], 0.012.

On to MRPL51 (UniProt Q4U2R6), for which the log2 fold change in experiment [1] was -0.001; in experiment [2] it was -0.053; in experiment [3], 0.043; in experiment [4], 0.066; in experiment [5], -0.109.

Source of the values: the supplement of paper PMC10849652.
